Laboratory results published in publication PMC5540273 (PLoS ONE, 2017).

Assays:
Conditions in all cases: concentration: 1 μM, replicates: in singlicate; n = 1
[1] = test system: T1, NIM1
T1 construct: gene MGC42105

[2] = test system: NLK
[3] = test system: T2, OSR1
T2 construct: gene OXSR1

[4] = test system: PAK1
[5] = test system: PAK2
[6] = test system: PAK3
[7] = test system: PAK4
[8] = test system: PAK6
[9] = test system: PAK7
[10] = test system: T3, PCTK1
T3 construct: gene CDK16

[11] = test system: T4, PCTK2
T4 construct: gene CDK17

[12] = test system: T5, PCTK3
T5 construct: gene CDK18

[13] = test system: PDGFRA
[14] = test system: PDGFRB
[15] = test system: PDPK1
[16] = test system: PFTAIRE2
[17] = test system: T6, PFTK1
T6 construct: gene CDK14

[18] = test system: PHKG1
[19] = test system: PHKG2
[20] = test system: PIK3C2B
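Also: KINOMEscan kinase panel screen.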

SMILES | %Inh [1] [%] | %Inh [2] [%] | %Inh [3] [%] | %Inh [4] [%] | %Inh [5] [%] | %Inh [6] [%] | %Inh [7] [%] | %Inh [8] [%] | %Inh [9] [%] | %Inh [10] [%] | %Inh [11] [%] | %Inh [12] [%] | %Inh [13] [%] | %Inh [14] [%] | %Inh [15] [%] | %Inh [16] [%] | %Inh [17] [%] | %Inh [18] [%] | %Inh [19] [%] | %Inh [20] [%]
CCNC(=O)/C=C/c1n[nH]c2cc(Sc3ccccc3C(=O)NC)ccc12 | 2 | 57 | 0 | 0 | 0 | 0 | 0 | 4 | 20 | 7 | 0 | 10 | 100 | 99.9 | 6 | 0 | 13 | 14 | 19 | 0
Cl.Cl.NCC(NC(=O)c1cc(-c2cccnc2)c(-c2ccnc3[nH]ccc23)s1)c1ccccc1 (centres unmarked) [GSK1323434] | 36 | 19 | 17 | 4 | 6 | 39 | 0 | 28 | 65 | 0 | 14 | 0 | 0 | 28 | 26 | 29 | 28 | 7 | 2 | 0
Cl.Cl.NC(CNC(=O)c1cc(Br)c(-c2ccnc3[nH]ccc23)s1)c1ccccc1 (centres unmarked) [GSK1322949] | 65 | 22 | 34 | 32 | 36 | 67 | 0 | 16 | 46 | 21 | 14 | 0 | 8 | 63 | 76 | 40 | 22 | 74 | 56 | 0
CN(c1ccc(F)c(NC(=O)c2cccc(OC(C)(C)C#N)c2Cl)c1)c1ccc2nc(NC(=O)C3CC3)sc2n1 | 8 | 78 | 5 | 5 | 0 | 27 | 0 | 0 | 0 | 2 | 0 | 0 | 97.8 | 100 | 36 | 11 | 0 | 7 | 0 | 15
O=C1NC(=O)C(c2ccccc2Cl)=C1Nc1cccc(Cl)c1 [SB-342409] | 4 | 22 | 2 | 24 | 17 | 0 | 0 | 7 | 0 | 34 | 0 | 31 | 0 | 13 | 13 | 21 | 13 | 0 | 0 | 0
Cl.O=C(Nc1ccc(Oc2ccc3[nH]c(NC(=O)c4ccco4)nc3c2)cc1)Nc1cc(C(F)(F)F)ccc1F [GW683134] | 4 | 6 | 8 | 0 | 0 | 59 | 0 | 0 | 0 | 7 | 0 | 8 | 92.6 | 100 | 14 | 27 | 14 | 0 | 0 | 100
Nc1ncc(-c2cn[nH]c2)c2scc(-c3ccc4c(c3)CCN4C(=O)Cc3ccccc3)c12 [GSK2593067] | 17 | 0 | 13 | 0 | 0 | 51 | 0 | 0 | 0 | 3 | 0 | 29 | 96 | 100 | 65 | 0 | 0 | 0 | 0 | 0
CC(=O)Nc1cn2nc(Oc3cccc(NC(=O)c4cccc(C(F)(F)F)c4)c3)ccc2n1 | 0 | 16 | 0 | 9 | 15 | 16 | 15 | 12 | 0 | 0 | 0 | 6 | 99.6 | 100 | 9 | 0 | 3 | 31 | 0 | 0
COC(=O)Nc1nc2ccc(Oc3ccc(NC(=O)Nc4cc(C(F)(F)F)ccc4F)cc3)cc2[nH]1.Cl [GW654607] | 0 | 34 | 15 | 0 | 0 | 22 | 0 | 0 | 0 | 4 | 10 | 14 | 96.6 | 100 | 0 | 89 | 47 | 0 | 0 | 0
CN(c1ccc(NC(=O)Nc2cccc(Cl)c2)cc1)c1ccnc(N)n1.Cl [GW830707] | 0 | 4 | 0 | 5 | 34 | 6 | 1 | 7 | 0 | 0 | 0 | 10 | 97.5 | 100 | 20 | 1 | 15 | 23 | 0 | 0
CN1CCN(Cc2ccc(NC(=O)Nc3ccc(N(C)c4ccnc(Nc5ccc(CS(C)(=O)=O)cc5)n4)cc3)cc2)CC1.Cl [GW827654] | 42 | 0 | 0 | 24 | 65 | 62 | 98.4 | 34 | 51 | 22 | 43 | 0 | 99.9 | 99.9 | 10 | 22 | 0 | 19 | 0 | 0
COc1cc(Nc2nccc(N3CCC(NS(=O)(=O)c4ccc(NC(C)=O)cc4)CC3)n2)cc(OC)c1OC [GSK1379825] | 16 | 27 | 19 | 0 | 19 | 13 | 0 | 5 | 1 | 14 | 0 | 25 | 6 | 90 | 21 | 0 | 5 | 0 | 0 | 0
COc1cccc(-c2nc(-c3ccccc3)[nH]c2-c2ccncc2)c1 [SB-610250] | 40 | 89 | 0 | 23 | 32 | 16 | 0 | 0 | 0 | 5 | 0 | 14 | 0 | 0 | 0 | 14 | 16 | 0 | 0 | 0
CN(C)c1ncnc2nc[nH]c12 [SKF-31736] | 4 | 0 | 0 | 8 | 43 | 12 | 6 | 0 | 15 | 17 | 0 | 0 | 0 | 0 | 0 | 0 | 5 | 0 | 0 | 11
COc1cc(Nc2nccc(N3CCC(NC(=O)Nc4ccc5c(c4)OCO5)C3)n2)cc(OC)c1OC (centres unmarked) [GSK1379766] | 4 | 0 | 0 | 0 | 0 | 0 | 0 | 0 | 4 | 16 | 38 | 31 | 11 | 60 | 0 | 8 | 0 | 0 | 0 | 8
CCOc1nccc(-c2c(-c3ccc(F)cc3)ncn2C2CCNCC2)n1 [SB-249175] | 44 | 45 | 47 | 6 | 29 | 0 | 32 | 3 | 6 | 26 | 5 | 17 | 13 | 8 | 6 | 0 | 20 | 0 | 0 | 23
CNc1nccc(-c2ccc3c(N)n[nH]c3c2)n1 [GSK2206003] | 15 | 14 | 18 | 4 | 9 | 48 | 4 | 5 | 9 | 0 | 19 | 18 | 13 | 77 | 62 | 16 | 10 | 6 | 43 | 0
O=C(Nc1n[nH]c2nc(-c3ccccc3)ccc12)C1CC1 [SB-708999] | 29 | 78 | 17 | 0 | 0 | 5 | 0 | 0 | 0 | 16 | 23 | 36 | 16 | 31 | 34 | 8 | 29 | 12 | 1 | 0
Cc1ccc(O)cc1Nc1ccnc2cc(-c3ccc(CN4CCCCC4)o3)ccc12 [GW557777] | 0 | 19 | 0 | 24 | 23 | 0 | 13 | 21 | 7 | 0 | 0 | 8 | 95.3 | 99.7 | 0 | 0 | 15 | 9 | 7 | 0
